Laboratory results from the supplement of paper PMC6555819.

Columns and labels:
Experiment in all cases: PBM binding z-score (relative to random genomic background probes); higher = stronger binding; sequences stand for … in GC…GCGATTGACAGCGTAGAATGAAGG
[1] = test system: RARb homodimer (NR concentration 270 nM)
Outline: (§1)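 Antibodies against each partner of ligand-free nuclear receptor dimers (one per run) detected binding on custom Agilent 4×180K protein-binding microarrays after 1 h incubation. The double-stranded probes had 34-nt variable regions carrying direct-repeat seeds, single-nucleotide variants, half-site ablations and random human genomic background sequences. Binding z-scores, from regression-normalized fluorescence, use the random background probes as reference.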

[2] = test system: RARg:RXRa (NR concentration 270 nM, RXRa partner concentration 90 nM)
Outline: as §1

[3] = test system: RARg homodimer (NR concentration 270 nM)
Outline: as §1

[4] = test system: RXRa DBDmut IVT, anti-RXR (DBD mutation: RXRa K156A/R161A, NR concentration 90 nM)
Outline: as §1

[5] = test system: RXRa homodimer (NR concentration 180 nM)
Outline: as §1

[6] = test system: THRa:RXRa (NR concentration 90 nM, RXRa partner concentration 90 nM)
Outline: as §1

[7] = test system: THRa homodimer (NR concentration 90 nM)
Outline: as §1

[8] = test system: VDR homodimer (NR concentration 270 nM)
Outline: as §1

Row | Sequence | PBM binding z-score [1] | PBM binding z-score [2] | PBM binding z-score [3] | PBM binding z-score [4] | PBM binding z-score [5] | PBM binding z-score [6] | PBM binding z-score [7] | PBM binding z-score [8]
1 | GCGACTGGGGCAAAGCAGGTGACCATAAGGTTGG | 0.982 | 0.256 | 0.536 | -0.884 | 0.188 | 2.88 | -0.094 | -0.886
2 | TCTAGTTGGTCAAAGGTTACACACTCGAAATGCG | 2.96 | 4.04 | 2.46 | 1.54 | 4.59 | 2.37 | 1.01 | 1.23
3 | CAAACTAGGTCACAGAGGTCAAAGACCGTGCGTA | 5.43 | 7.3 | 7.86 | 3.1 | 7.71 | 4.68 | 2.81 | 6.4
4 | TGAATGATGTTATAAGATCAGGGAACGTTGCAAA | -0.648 | 0.116 | 0.244 | -1.01 | 0.153 | -0.185 | -0.281 | -0.22
5 | AGAATGAGGTTATTAAGTTCAGGGAATTGCGGTC | 2.35 | 2.35 | 1.43 | 3.07 | 2.52 | 3.11 | 1.36 | 6.33
6 | AGTGAAAGTTCACTAGGTAACGTAAGATTCAGCT | 3.4 | 4.46 | 5.32 | 3.84 | 3.77 | 1.96 | -0.00547 | 3.15
7 | CCTCGGAGGAGAGAAGGTCAGAGCTGTCCGCTTT | 2.71 | 1.89 | 1.69 | -0.424 | 1.89 | 1.59 | -0.246 | -0.0749
8 | CGGACGAGGGCATGAGTTGATAGCAAATGCCGAT | 0.742 | 1.16 | 1.89 | 2.01 | 0.928 | 1.17 | -0.188 | 1.46
9 | CCTCGGAGGACCGAAGGTCAGAGCTGTCCGCTTT | 2.65 | 2.03 | 2.2 | -0.585 | 1.54 | 1.62 | -0.389 | 0.161
10 | GCGACTGGGGCATCAGCAGGTTTCCATAACTTAA | 0.345 | -0.102 | -0.261 | 0.099 | -0.0783 | -0.0527 | -0.144 | 0.168
11 | AGTCATAGTTCAGGACGAGGTAACGTAAAGCACG | 1.82 | 2.66 | 2.61 | 0.51 | 1.39 | 3.35 | 1.67 | 0.515
12 | TCTATTAGTTGAAGGGCAAACGACGAGTCCGTTT | 1.26 | 0.673 | 0.64 | 1.79 | 1 | 0.493 | 0.286 | 1.91
13 | TCTGCTAGGTGAGTTGGTCAGCTAACGAGCTGCC | -0.359 | -0.346 | -0.369 | -0.485 | -0.331 | -0.346 | -0.955 | -0.985
14 | ATCTCTAAGTAAAAGTTCAGTGAATCCCGAGGAT | 2.23 | 1.54 | 1.99 | 1.09 | 0.961 | 0.533 | -0.127 | 1.62
